# Measurements published in PubChem BioAssay.
# Activity calls are given as the source filed them.
# Legend:
# [1] = system: PRMT1 (protein arginine N-methyltransferase 1); test: small molecules binding arginine methyltransferase PRMT1 – biochemical, small-molecule microarray, 635 nm fluorescence, primary screen (AID 1088); conditions: higher = more signal;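 also: binding of Prmt1 protein to compounds spotted on small-molecule microarray slides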
# [2] = growth effects on S. cerevisiae YJM789 – YJM789 clinical isolate, OD600, 24 h, basal, primary screen (AID 1089); conditions: higher = more signal, called active from +8 up or from −8 down;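 also: growth of clinical yeast isolate S. cerevisiae YJM 789 seeded 1000 cells per well; test concentration not given here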
# [3] = S. pombe growth modifiers, basal conditions – strain 972, OD600, 24 h, no modulator, primary screen (AID 1090);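 also: basal condition with compound alone and no growth modifier present; test concentration not given here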; conditions: S. pombe 972 growth, higher = more signal, called active from +8 up or from −8 down
# [4] = budding yeast growth modifiers under rapamycin – strain BY4716, OD600, 96 h, primary screen (AID 1091); also: test concentration not given here; conditions: S. cerevisiae BY4716 + rapamycin, higher = more signal, called active from +8 up or from −8 down
# [5] = target: Torsin-1A-interacting protein 2 (Homo sapiens) (UniProt Q8NFQ8); test: small molecules binding lysate-expressed LULL1 – cell lysate, human LULL1 lysate, 635/667 nm fluorescence, primary screen (AID 1092); conditions: small-molecule microarray, hLULL1 lysate binding, 635 nm fluorescence; higher = more signal;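 also: probe is lysate of COS7 cells overexpressing human LULL1; score merges per-feature 667 nm fluorescence with signal-to-noise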
# [6] = optical density change of DRC41 E. coli – strain DRC41, OD650, 24 h, E. coli filamentation project, primary screen (AID 1093);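 also: MC1000 strain lacking acrAB efflux and sulA so SOS filamentation is blocked; test concentration not given here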; conditions: E. coli DRC41 growth, higher = more signal, called active from +8 up or from −8 down
# [7] = probe aLefty2 binding to arrayed compounds – biochemical, biotinylated probe, 635/667 nm fluorescence, primary screen (AID 1094); conditions: small-molecule microarray, higher = more signal;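 also: score merges spot fluorescence near 667 nm with spot signal-to-noise ratio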
# [8] = system: Noggin (protein binding on small-molecule microarray); test: small molecules binding Noggin protein – biochemical, 635/667 nm fluorescence, primary screen (AID 1095); conditions: 635 nm fluorescence, higher = more signal;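 also: score merges 667 nm feature fluorescence with signal to noise over triplicate slides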
# [9] = target: Neurogenic locus notch homolog protein 3 (Homo sapiens) (UniProt Q9UM47); test: small molecules binding NOTCH3 protein – biochemical, 635/667 nm fluorescence, primary screen (AID 1096); conditions: small-molecule microarray, 635 nm fluorescence, higher = more signal
# [10] = probe aEGFR binding to arrayed compounds – biochemical, biotinylated probe, 635/667 nm fluorescence, primary screen (AID 1097); conditions: small-molecule microarray, higher = more signal;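 also: probe is a biotinylated anti-EGFR antibody binding compounds printed on slides; score combines fluorescence near 667 nm and signal to noise of each spot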
# [11] = system: Plasmodium falciparum Sir2 (PF13_0152, Sir2A); test: Plasmodium falciparum Sir2A binding compounds – biochemical, small-molecule microarray, 635 nm fluorescence, primary screen (AID 1098); conditions: fluorescence 635 nm, higher = more signal;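 also: score merges spot fluorescence intensity with its signal-to-noise ratio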
# [12] = probe aDKK1 binding to arrayed compounds – biochemical, biotinylated probe, 635/667 nm fluorescence, primary screen (AID 1099); conditions: small-molecule microarray, higher = more signal;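 also: score merges 667nm spot fluorescence with signal to noise across triplicate slides; reference of the scale not given here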
# [13] = probe aCHRDL2 binding to arrayed compounds – biochemical, biotinylated probe, 635/667 nm fluorescence, primary screen (AID 1100); conditions: small-molecule microarray, higher = more signal
# [14] = change in splice reporter luminescence, either direction, cell-based, HEK293, spliceosome inhibition project, primary screen (AID 1101); conditions: HEK293 splicing luciferase reporter, 24 h, higher = more signal, called active from +8 up or from −8 down;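 also: HEK293 cells carrying a splicing-competent luciferase reporter gene; test concentration not given here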
# [15] = target: Fibroblast growth factor 10 (Homo sapiens) (UniProt O15520); test: compounds binding fibroblast growth factor 10 – biochemical, small-molecule microarray, 635 nm fluorescence, primary screen (AID 1102); conditions: FGF10 binding, fluorescence 635 nm, higher = more signal
# [16] = system: glycogen synthase kinase-3 (GSK3A per assay name; protocol says GSK3B); test: compounds binding glycogen synthase kinase-3 – biochemical, small-molecule microarray, 635 nm fluorescence, GSK3A, primary screen (AID 1103); conditions: fluorescence 635 nm, higher = more signal; also: the record names both GSK3A and GSK3B
# [17] = target: Epidermal growth factor receptor (Homo sapiens) (UniProt P00533); test: compounds binding epidermal growth factor receptor – biochemical, small-molecule microarray, 635 nm fluorescence, primary screen (AID 1104); conditions: EGFR binding, higher = more signal;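 also: score merges 667 nm emission intensity with spot signal to noise over triplicate slides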
# [18] = target: Follistatin-related protein 3 (Homo sapiens) (UniProt O95633); test: compounds binding follistatin-related protein 3 – biochemical, small-molecule microarray, 635 nm fluorescence, primary screen (AID 1105); conditions: FSTL3 binding, higher = more signal;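 also: score merges emission near 667 nm and signal to noise per printed spot across three slides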
# [19] = target: Dickkopf-related protein 1 (Homo sapiens) (UniProt O94907); test: small molecules binding DKK1 protein – biochemical, small-molecule microarray, 635 nm fluorescence scan, primary screen (AID 1106); conditions: higher = more signal;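 also: score merges emission near 667 nm with signal to noise over three replicate slides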
# [20] = system: Inhibin beta A chain (activin A); test: small molecules binding activin A – biochemical, small-molecule microarray, 635 nm fluorescence scan, primary screen (AID 1107); conditions: INHBA, higher = more signal;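 also: mouse activin A protein probed at 4.33 µg/mL on printed slides; score merges bound-protein fluorescence near 667 nm with spot signal-to-noise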
# Sequence of Follistatin-related protein 3 (Homo sapiens) (O95633 whole entry, looked up): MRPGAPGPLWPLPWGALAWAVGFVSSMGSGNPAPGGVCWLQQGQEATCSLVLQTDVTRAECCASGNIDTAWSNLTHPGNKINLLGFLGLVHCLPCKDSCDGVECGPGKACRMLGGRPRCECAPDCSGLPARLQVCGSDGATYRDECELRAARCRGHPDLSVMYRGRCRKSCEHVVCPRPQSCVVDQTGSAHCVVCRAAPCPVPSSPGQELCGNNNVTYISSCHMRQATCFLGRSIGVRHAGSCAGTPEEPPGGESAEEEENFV
# Sequence of Torsin-1A-interacting protein 2 (Homo sapiens) (Q8NFQ8 whole entry, looked up): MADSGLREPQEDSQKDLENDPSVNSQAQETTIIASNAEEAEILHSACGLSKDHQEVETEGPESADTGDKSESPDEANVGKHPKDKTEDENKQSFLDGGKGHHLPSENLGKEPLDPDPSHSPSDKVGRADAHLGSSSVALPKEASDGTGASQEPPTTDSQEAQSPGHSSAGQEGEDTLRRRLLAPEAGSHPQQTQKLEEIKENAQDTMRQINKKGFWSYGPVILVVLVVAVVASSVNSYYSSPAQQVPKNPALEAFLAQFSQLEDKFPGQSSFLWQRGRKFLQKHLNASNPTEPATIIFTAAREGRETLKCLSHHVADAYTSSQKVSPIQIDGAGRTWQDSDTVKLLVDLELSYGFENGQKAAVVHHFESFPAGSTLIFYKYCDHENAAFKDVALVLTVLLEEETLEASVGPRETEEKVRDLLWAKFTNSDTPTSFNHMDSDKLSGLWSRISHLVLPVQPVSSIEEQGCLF
# Sequence of Neurogenic locus notch homolog protein 3 (Homo sapiens) (Q9UM47 whole entry, looked up): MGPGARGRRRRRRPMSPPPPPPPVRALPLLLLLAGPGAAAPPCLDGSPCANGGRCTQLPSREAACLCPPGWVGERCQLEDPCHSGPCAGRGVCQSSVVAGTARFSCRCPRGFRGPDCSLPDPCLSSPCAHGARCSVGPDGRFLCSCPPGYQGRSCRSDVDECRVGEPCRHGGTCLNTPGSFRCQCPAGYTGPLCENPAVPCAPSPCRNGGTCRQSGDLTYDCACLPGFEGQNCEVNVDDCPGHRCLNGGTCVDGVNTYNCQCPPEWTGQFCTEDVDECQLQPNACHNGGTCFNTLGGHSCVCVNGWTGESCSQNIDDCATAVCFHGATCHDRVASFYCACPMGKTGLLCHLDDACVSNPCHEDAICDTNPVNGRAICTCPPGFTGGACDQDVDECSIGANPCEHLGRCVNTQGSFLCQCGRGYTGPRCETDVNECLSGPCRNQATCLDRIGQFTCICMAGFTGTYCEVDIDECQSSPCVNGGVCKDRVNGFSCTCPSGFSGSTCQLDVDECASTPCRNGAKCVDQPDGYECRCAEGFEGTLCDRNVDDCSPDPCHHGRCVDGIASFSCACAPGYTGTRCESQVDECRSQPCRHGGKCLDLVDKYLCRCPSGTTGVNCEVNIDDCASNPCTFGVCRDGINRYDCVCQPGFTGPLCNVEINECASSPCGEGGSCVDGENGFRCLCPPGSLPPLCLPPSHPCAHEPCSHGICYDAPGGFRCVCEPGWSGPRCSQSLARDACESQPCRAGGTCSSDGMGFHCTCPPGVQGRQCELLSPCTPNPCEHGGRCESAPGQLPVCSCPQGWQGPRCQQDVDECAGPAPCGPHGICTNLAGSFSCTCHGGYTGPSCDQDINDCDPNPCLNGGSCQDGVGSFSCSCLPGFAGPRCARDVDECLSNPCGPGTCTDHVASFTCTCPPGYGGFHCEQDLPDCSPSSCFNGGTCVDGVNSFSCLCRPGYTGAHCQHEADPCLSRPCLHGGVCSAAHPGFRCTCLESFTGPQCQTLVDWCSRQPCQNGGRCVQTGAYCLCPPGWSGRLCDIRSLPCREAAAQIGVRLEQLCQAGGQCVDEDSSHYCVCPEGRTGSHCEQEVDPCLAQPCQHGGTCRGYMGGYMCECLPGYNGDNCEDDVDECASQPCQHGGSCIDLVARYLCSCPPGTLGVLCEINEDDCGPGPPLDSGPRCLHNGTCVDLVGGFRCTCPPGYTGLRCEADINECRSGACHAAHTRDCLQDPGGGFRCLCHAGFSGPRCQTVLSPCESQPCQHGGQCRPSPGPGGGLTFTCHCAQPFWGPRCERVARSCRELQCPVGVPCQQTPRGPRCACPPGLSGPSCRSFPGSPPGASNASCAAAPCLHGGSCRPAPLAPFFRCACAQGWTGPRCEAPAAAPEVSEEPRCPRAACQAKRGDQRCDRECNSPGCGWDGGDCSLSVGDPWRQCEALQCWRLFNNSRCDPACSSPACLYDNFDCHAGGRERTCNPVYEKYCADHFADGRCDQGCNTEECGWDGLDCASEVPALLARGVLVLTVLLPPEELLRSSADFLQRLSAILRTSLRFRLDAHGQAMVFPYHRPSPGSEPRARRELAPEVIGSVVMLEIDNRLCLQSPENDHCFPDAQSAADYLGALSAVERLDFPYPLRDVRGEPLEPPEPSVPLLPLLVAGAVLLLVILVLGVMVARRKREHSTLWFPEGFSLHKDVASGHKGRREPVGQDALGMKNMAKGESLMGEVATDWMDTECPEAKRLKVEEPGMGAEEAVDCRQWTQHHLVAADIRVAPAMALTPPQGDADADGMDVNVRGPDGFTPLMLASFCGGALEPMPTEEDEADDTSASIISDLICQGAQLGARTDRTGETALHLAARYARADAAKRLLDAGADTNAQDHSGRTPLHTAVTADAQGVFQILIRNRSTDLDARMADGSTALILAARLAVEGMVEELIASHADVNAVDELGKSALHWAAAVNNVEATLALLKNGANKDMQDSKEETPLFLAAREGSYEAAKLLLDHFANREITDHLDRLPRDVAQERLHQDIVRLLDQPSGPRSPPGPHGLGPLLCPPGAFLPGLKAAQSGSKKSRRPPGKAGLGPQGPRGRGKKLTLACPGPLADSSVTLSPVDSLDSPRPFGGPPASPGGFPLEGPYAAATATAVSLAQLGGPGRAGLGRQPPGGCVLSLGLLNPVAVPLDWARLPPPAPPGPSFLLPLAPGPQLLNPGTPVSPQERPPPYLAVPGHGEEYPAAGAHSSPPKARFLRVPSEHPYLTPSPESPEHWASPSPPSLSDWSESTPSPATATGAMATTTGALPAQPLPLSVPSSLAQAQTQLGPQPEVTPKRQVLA
# Sequence of Dickkopf-related protein 1 (Homo sapiens) (O94907 whole entry, looked up): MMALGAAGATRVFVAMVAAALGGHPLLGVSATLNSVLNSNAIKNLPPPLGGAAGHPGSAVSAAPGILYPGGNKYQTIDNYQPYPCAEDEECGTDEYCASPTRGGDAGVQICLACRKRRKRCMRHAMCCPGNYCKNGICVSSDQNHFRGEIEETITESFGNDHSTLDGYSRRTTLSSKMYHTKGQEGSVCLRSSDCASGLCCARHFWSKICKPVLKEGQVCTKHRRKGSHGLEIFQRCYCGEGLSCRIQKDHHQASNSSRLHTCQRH
# Sequence of Epidermal growth factor receptor (Homo sapiens) (P00533 whole entry, looked up): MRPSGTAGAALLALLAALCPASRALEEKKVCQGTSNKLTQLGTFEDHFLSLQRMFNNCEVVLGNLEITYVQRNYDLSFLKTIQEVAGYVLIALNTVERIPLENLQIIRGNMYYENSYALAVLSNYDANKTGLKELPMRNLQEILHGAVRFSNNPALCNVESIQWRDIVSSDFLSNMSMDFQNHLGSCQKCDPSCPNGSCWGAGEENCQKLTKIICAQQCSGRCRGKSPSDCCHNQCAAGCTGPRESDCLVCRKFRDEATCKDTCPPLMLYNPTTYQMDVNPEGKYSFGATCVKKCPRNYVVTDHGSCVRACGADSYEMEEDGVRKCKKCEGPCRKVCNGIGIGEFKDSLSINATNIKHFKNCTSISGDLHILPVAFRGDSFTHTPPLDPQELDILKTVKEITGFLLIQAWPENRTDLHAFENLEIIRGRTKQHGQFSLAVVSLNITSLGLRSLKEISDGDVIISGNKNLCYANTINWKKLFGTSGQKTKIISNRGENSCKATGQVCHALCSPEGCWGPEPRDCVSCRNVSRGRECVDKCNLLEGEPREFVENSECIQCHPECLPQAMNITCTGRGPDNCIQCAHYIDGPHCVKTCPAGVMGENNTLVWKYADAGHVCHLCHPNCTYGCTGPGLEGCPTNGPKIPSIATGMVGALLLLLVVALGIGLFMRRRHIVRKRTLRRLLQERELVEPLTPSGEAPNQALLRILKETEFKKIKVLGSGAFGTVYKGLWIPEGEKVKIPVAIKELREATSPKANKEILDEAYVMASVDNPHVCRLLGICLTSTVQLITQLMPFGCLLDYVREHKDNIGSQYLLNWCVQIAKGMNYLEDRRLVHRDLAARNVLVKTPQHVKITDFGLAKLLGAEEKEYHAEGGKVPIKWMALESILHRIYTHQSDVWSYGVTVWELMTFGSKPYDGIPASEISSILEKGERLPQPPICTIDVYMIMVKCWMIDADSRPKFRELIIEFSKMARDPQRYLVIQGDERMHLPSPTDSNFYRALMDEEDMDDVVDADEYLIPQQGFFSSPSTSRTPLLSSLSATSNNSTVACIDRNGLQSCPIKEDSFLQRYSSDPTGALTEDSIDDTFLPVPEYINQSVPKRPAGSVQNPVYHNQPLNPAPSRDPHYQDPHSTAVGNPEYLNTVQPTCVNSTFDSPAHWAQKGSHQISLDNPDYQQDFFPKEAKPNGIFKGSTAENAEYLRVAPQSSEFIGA
# Sequence of Fibroblast growth factor 10 (Homo sapiens) (O15520 whole entry, looked up): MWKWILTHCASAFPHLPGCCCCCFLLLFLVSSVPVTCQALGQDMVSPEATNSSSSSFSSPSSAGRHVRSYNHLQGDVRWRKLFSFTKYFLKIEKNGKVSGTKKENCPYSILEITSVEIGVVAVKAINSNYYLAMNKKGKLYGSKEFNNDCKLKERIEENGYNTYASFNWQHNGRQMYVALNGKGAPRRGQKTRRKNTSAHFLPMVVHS
SMILES,composite z-score [1],z-score [2],z-score [3],z-score [4],composite z-score [5],z-score [6],composite z-score [7],composite z-score [8],composite z-score [9],composite z-score [10],composite z-score [11],composite z-score [12],composite z-score [13],z-score [14],composite z-score [15],composite z-score [16],composite z-score [17],composite z-score [18],composite z-score [19],composite z-score [20]
[N-]=[N+]=NCc1ccccc1[C@@H]1OC(c2ccc(OCCCO)cc2)=N[C@]1(Cc1ccccc1)C(=O)NCc1ccccc1,0.872,1.26 (inactive),0.8 (inactive),8.96 (active),3.12,0.615 (inactive),0.239,-0.0171,0.672,-0.117,0.869,-0.0406,0.996,-1.29 (inactive),0.769,0.113,0.131,0.529,-0.154,0.656
Cc1c(NC(=O)/C(C#N)=C/c2ccc(Cl)cc2)c(=O)n(-c2ccccc2)n1C,0.505,-1.53 (inactive),-1.57 (inactive),-0.311 (inactive),1.55,-0.155 (inactive),-0.0657,0.532,0.992,-0.153,0.878,-0.115,0.1,-0.0648 (inactive),0.938,0.0624,0.324,0.371,0.101,0.311
CCCCNC(=O)c1ccc(C#C[Si](C)(C)C)c(OC(C)=O)c1,0.305,0.453 (inactive),-2.02 (inactive),-0.973 (inactive),-0.092,1.54 (inactive),-0.0926,0.309,-0.174,-0.096,-0.0653,-0.31,-0.509,-0.176 (inactive),0.458,0.419,0.315,0.384,0.374,0.58
CN1C(=O)C2C=CC(C(O)c3ccc(-c4ccccc4)s3)N(Nc3ccccc3)C2C1=O (stereo not given),0.932,-1.29 (inactive),0.447 (inactive),0.164 (inactive),2.91,-0.576 (inactive),0.182,-0.399,1.11,-0.0043,1.27,0.644,1.1,1.43 (inactive),0.737,0.703,0.138,0.898,-0.0947,1.23
CN(C)CCCCNC(=O)[C@H]1C[C@H]2C(=O)NCC(=O)N2[C@H]1c1cccc(OCCO)c1,0.826,0.259 (inactive),1.06 (inactive),-0.431 (inactive),1.6,0.52 (inactive),-0.121,0.938,1.01,-0.3,0.828,-0.173,0.084,-0.706 (inactive),1.02,-0.54,0.138,0.186,0.168,-0.09
COC(=O)[C@@]1(Cc2ccc(F)cc2)[C@H]2c3cc(C(=O)N(C)C)n(CCN4CCOCC4)c3C[C@H]2CN1C(=O)c1ccccc1,0.101,0.218 (inactive),0.323 (inactive),0.0727 (inactive),2.5,0.176 (inactive),0.246,-0.539,0.417,0.865,0.756,1.72,0.868,-0.575 (inactive),1.03,1.12,0.045,-0.265,-0.431,0.84
COc1ccc(C(O)C2C=CC3C(=O)N(C)C(=O)C3N2Nc2ccc([N+](=O)[O-])cc2[N+](=O)[O-])cc1OCc1ccccc1 (stereo not given),1.35,0.932 (inactive),1.01 (inactive),0.839 (inactive),2.96,-0.636 (inactive),0.468,0.0404,1.06,0.349,0.994,1.23,1.24,1.16 (inactive),0.895,0.858,0.0333,0.84,-0.508,0.718
Cc1c(-c2ccc(-c3ccc(Cl)c(Cl)c3)o2)nc(-c2ccccc2)c2c1CO[Si]2(C(C)C)C(C)C,0.371,-0.657 (inactive),-1.69 (inactive),0.069 (inactive),0.867,-1.34 (inactive),-0.216,0.423,-0.0183,-0.231,0.872,-0.186,0.11,2.11 (inactive),0.316,-0.449,-0.532,-0.382,-0.234,0.938
C=CCNC(=O)[C@@H]1[C@H]2C(=O)O[C@H](c3ccccc3)[C@H](c3ccccc3)N2[C@H](c2ccccc2OCCO)[C@@]12C(=O)N(C(=O)OCCOC)c1ccc(C#CCCO)cc12,1.55,0.656 (inactive),0.619 (inactive),3.69 (inactive),2.88,-0.625 (inactive),-0.135,0.96,1.08,0.038,1.05,-0.274,0.272,-0.821 (inactive),1.35,1.23,0.266,0.904,0.312,0.241
O=C1c2ccccc2[C@@]2(Cc3ccccc3N(Cc3ccccc3)C2=O)[C@H](c2ccc(CO)cc2)N1Cc1ccccc1,0.131,-0.82 (inactive),-0.678 (inactive),15.9 (active),0.118,-0.737 (inactive),-0.0321,-0.945,-1.15,-0.218,1.45,0.617,0.819,1.18 (inactive),-0.74,-1.37,-0.949,-0.604,-0.868,0.58
Cc1ccc(S[C@]2(C(=O)NCC(F)(F)F)CC(=O)N(C3CCCCC3)[C@@H]2c2ccc(CO)cc2)cc1,1.28,0.565 (inactive),-0.211 (inactive),-0.0121 (inactive),2.9,0.471 (inactive),0.0078,-0.461,-0.107,-0.194,1.58,0.433,0.83,0.113 (inactive),0.162,-0.374,-0.235,-0.517,-1.09,-0.0076
CC[C@H](C)C(=O)O[C@H]1CC[C@]2(C)C3=C(CCC2C1(C)C)[C@]1(C)CC[C@H]([C@H](C)CCCC(C)C)[C@@]1(C)CC3 (stereo not given in full),0.0683,0.737 (inactive),0.14 (inactive),0.17 (inactive),0.125,2.24 (inactive),-0.108,0.296,0.854,-0.0431,0.479,-0.0754,-0.314,-0.634 (inactive),0.48,0.634,0.65,0.487,0.474,0.0848
COCCOC(=O)N1C(=O)[C@@]2(c3ccccc31)[C@H](C(=O)N1CCCCCCC1)[C@H]1C(=O)O[C@H](c3ccccc3)[C@H](c3ccccc3)N1[C@@H]2c1ccc(O)cc1,1.53,-1.37 (inactive),-0.268 (inactive),1.63 (inactive),4.37,1.39 (inactive),1.75,1.11,1.09,1.15,1.86,2.77,1.76,-0.216 (inactive),1.38,1.35,1.32,1.68,1.93,1.92
COc1cc(OC)c(C(O)C2C=CC3C(=O)N(c4ccccc4)C(=O)C3N2Nc2ccccc2F)cc1Br (stereo not given),1.58,0.0228 (inactive),1.77 (inactive),0.511 (inactive),3.44,-1.36 (inactive),0.0235,0.662,1.03,-0.0531,0.76,0.805,0.95,0.484 (inactive),0.97,0.0826,0.256,1.45,-0.351,0.625
COCCOC(=O)N1C(=O)[C@@]2(c3cc(C#CCNC(N)=O)ccc31)[C@H](C(=O)NC[C@H](O)c1ccccc1)[C@H]1C(=O)O[C@H](c3ccccc3)[C@H](c3ccccc3)N1[C@@H]2c1ccc(OCCO)cc1,1.55,2.39 (inactive),1.54 (inactive),4.57 (inactive),2.5,0.383 (inactive),-0.0083,0.683,1.16,-0.0828,1.44,0.398,0.782,-0.204 (inactive),0.872,0.939,0.565,0.898,0.301,0.649
COCCOC(=O)N1C(=O)[C@@]2(c3cc(C#CC4=CCCCC4)ccc31)[C@H](c1ccccc1OCCO)N1[C@H](c3ccccc3)[C@H](c3ccccc3)OC(=O)[C@H]1[C@@H]2C(N)=O,1.56,0.05 (inactive),-0.96 (inactive),1.69 (inactive),1.66,2.66 (inactive),-0.107,1.39,1.1,-0.0211,1.35,-0.0668,-0.144,-3.87 (inactive),1.29,1.31,0.766,1.2,0.912,0.557
NCCCC[C@@H]1NC(=O)[C@H]2C[C@@H](C(=O)NCc3ccc(F)cc3)[C@@H](c3cccc(OCCO)c3)N2C1=O,1.56,1.74 (inactive),-0.0785 (inactive),0.482 (inactive),2.69,-0.765 (inactive),-0.0258,1.81,1.05,0.0176,1.43,0.0142,-0.142,-0.436 (inactive),1.32,1.34,0.803,1.47,1.6,0.799
C[N+](C)(C)CCCCCCNC(=O)[C@@H]1C[C@@H]2C(=O)N[C@@H](Cc3ccccc3)C(=O)N2[C@@H]1c1ccc(O)cc1,1.54,-0.351 (inactive),-0.193 (inactive),-0.496 (inactive),3.06,-0.0343 (inactive),-0.183,1.46,1.04,0.0144,1.61,-0.409,-0.578,0.372 (inactive),1.21,0.89,0.776,1.48,0.92,0.633
